This is a sample that favours compounds with a hit; in the whole collection about 2.3% have one here.
CHRM1 PAM: positive allosteric modulators of human M1 muscarinic receptor; activation, % at 3 µM; AID 588819; P11229; CHO-K1 hM1, Fluo-8 calcium fluorescence, ACh EC20; 0% = ACh EC20, 100% = maximal ACh; 360,000 compounds, 0.088% hits; in the data active = activation above about 19%, passing the limit was not always enough
Target sequence (P11229 whole entry, looked up): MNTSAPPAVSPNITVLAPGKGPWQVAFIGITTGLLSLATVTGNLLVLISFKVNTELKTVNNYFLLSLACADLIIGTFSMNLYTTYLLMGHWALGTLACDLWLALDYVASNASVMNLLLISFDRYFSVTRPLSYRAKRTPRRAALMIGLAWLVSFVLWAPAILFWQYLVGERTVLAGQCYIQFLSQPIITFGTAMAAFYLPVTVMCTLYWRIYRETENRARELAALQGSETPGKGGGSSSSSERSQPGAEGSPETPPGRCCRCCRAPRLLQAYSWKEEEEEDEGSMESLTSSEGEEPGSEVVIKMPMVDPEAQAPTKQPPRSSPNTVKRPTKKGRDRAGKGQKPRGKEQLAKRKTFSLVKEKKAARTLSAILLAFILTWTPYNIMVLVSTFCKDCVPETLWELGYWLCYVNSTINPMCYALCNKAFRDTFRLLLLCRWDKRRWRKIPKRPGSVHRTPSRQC
CHO-K1 Ca antag: nonselective inhibitor or artifact in parental CHO-K1 cells; ATP-induced calcium, Fluo-8 fluorescence; inhibition, % at 3 µM; 360,000 compounds, 0.6% hits;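 active = inhibition above a per-plate cutoff, the plate's mean sample inhibition plus 3 SD, cut at about 24% in these data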;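 note: 0% = DMSO plus EC80 ATP and 100% = DMSO alone without ATP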
CHRM1 antagonist: human CHRM1 antagonism; P11229; CHO-K1 hM1, Fluo-8 calcium fluorescence, ACh EC80 antagonist; inhibition, % at 3 µM; 360,000 compounds, 1.3% hits; AID 588852;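 active = percent inhibition above its own plate's cutoff, namely the mean of that plate's compound wells plus 3 SD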;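 note: peak over basal fluorescence ratio during 140 s after agonist addition; 0% = ACh EC80 plus DMSO and 100% = DMSO alone without agonist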
M1 ag: agonists of human M1 muscarinic receptor | P11229 | CHO-K1 hM1, Fluo-8 calcium fluorescence, agonist mode; 0% DMSO, 100% acetylcholine EC100 | activation, % at 3 µM | 360,000 compounds, 0.33% hits | AID 588814;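 active = activation above the run's mean compound activation plus 3 SD, cut at about 16% in these data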;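 note: peak over basal fluorescence ratio within a 140 s kinetic read after compound addition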
M1 ag parental: nonselective activator or artifact in parental CHO-K1 cells | Fluo-8 calcium fluorescence; scaled to maximal ATP response, vehicle zero | activation, % at 3 µM | 360,000 compounds, 0.48% hits | AID 602248; in the data active = activation above about 15%;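 note: untransfected CHO-K1 host cells lacking M1 receptor as counterscreen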
CHO-K1 Ca PAM: counter-screen for M1 PAMs: effect in parental CHO-K1 cells | ATP EC20, Fluo-8 calcium fluorescence; 0% at ATP EC20, 100% at ATP max | activation, % at 3 µM | 360,000 compounds, 0.02% hits;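 active = activation above the run cutoff, the mean activation of all test compounds plus 3 SD, cut at about 40% in these data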;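 note: peak over basal fluorescence ratio in a 140 s read after ATP addition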
* hit, by the source's call.

SMILES	CHRM1 PAM	CHO-K1 Ca antag	CHRM1 antagonist	M1 ag	M1 ag parental	CHO-K1 Ca PAM
O=C(O)c1ccccc1/C=N/NC(=O)C1CCCCC1	8	9	-27	-1	0	-22
O=C(Nc1ccc(Br)cc1)c1ccc(F)c(S(=O)(=O)NCc2cccs2)c1	-19	28*	34*	-2	11	0
CCCCN1C(=O)/C(=C/C=C2\Oc3ccccc3N2CC)SC1=S	-8	22	43*	28*	15*	2
CC(C)c1ccc(OCC(=O)Nc2ccc(S(=O)(=O)Nc3ccccn3)cc2)cc1	5	-20	-4	24*	5	13
CCCc1ccc(OCc2ccc(C(=O)N3CCSCC3)o2)cc1	7	-15	1	-6	1	11
CCn1c2c(c(=N)c3c1CCC3)CCCC2	2	-7	-15	-7	1	22
CCCCCNC(=O)c1[nH]c(C(F)(F)F)nc1-c1ccccc1	4	-20	-38	6	5	12
O=S(=O)(c1ccc(F)cc1)N1CCC(N2CCCC2)CC1	-10	40*	12	-13	0	5
CCCN=C1CC(C)(C)CC(=O)/C1=C(/O)CCC	-4	4	11	-6	18*	16
O=C(O)c1ccc(NC(=S)NC(=O)c2cccc(COc3ccccc3)c2)cc1	5	-11	4	-4	0	19
CC1(C)CC(NC(=O)c2cc(S(=O)(=O)N3CCOCC3)c(Cl)cc2Cl)CC(C)(C)N1	31*	-7	-25	1	2	10
COc1cc(NC(=S)NC2CC(C)(C)NC(C)(C)C2)c(OC)cc1Cl	4	7	2	36*	0	9
CC(=O)OCc1ccc(C2=CC(=O)CC(C)(C)C2=O)cc1	18	24*	-9	3	0	-13
OCC1CCCN(c2nc(CN3CCCCC3)nc3scc(-c4ccccc4)c23)C1 (stereo not drawn)	-4	-4	2	-10	1	21
CCN1CCN(C(=O)c2cc(COc3ccc4ncccc4c3)on2)CC1	-2	-4	10	3	11	14
COc1ccc(CCNC(=O)c2sc3ccccc3c2Cl)cc1OC	3	1	-4	-7	3	14
Cc1ccc(S(=O)(=O)Cc2ccc(C(=O)N3CCN(c4cc(C)ccc4C)CC3)o2)cc1	8	-3	-9	-1	0	9
NC(=O)c1cccnc1Oc1ccccc1	18	4	-13	-2	0	-15
CC(=O)OC(C[N+]1(C)CCCCCC1)c1ccccc1 (stereo not drawn)	-28	-11	57*	-10	2	18
O=C(NCC1CCCO1)c1ccccc1OCc1ccc(Cl)cc1 (stereo not drawn)	-5	-4	8	-2	3	-2
O=C(NC1CCCc2c1cnn2-c1ccccc1F)c1ccncc1 (stereo not drawn)	-9	5	8	4	8	-6
COc1ccc2c(c1)N(C[C@H](C)CN(C)C)c1ccccc1S2	-27	-3	99*	-7	1	0
COc1cccc(OCCCCN2CCCCC2)c1	-11	-14	8	-9	1	20
O=C(CN1CCN(C(c2ccccc2)c2ccccc2)CC1)NC(=O)NCc1ccco1	-11	27*	30*	-4	-1	-9
Cc1ncc(CN2CCCCC2C(=O)Nc2ccc(Oc3ccccc3)nc2)cn1 (stereo not drawn)	-5	7	10	-5	0	-22
SMILES	CHRM1 PAM	CHO-K1 Ca antag	CHRM1 antagonist	M1 ag	M1 ag parental	CHO-K1 Ca PAM
CCOc1cc(CN2CCCC(C(=O)c3cccc(C(F)(F)F)c3)C2)ccc1O (stereo not drawn)	-22	-11	32*	-8	4	0
COc1ccc(CNCCNC(=O)c2nonc2N)cc1OC	9	23	4	-4	0	-5
COc1ccc(C(=O)NCC(c2ccco2)N2CCc3ccccc32)c(OC)c1 (stereo not drawn)	2	-20	-10	-6	0	48*
CC(=O)Nc1ccc(N2C(=O)c3cccc4c(O)ccc(c34)C2=O)cc1	-32	21	39*	98*	41*	-23
CC1(C)N=C(N)N=C(N)N1c1ccc(Oc2ccc(Cl)cc2)c(Cl)c1	-27	-12	55*	-9	2	14
O=C(CN1CCN(c2ncc(C(F)(F)F)cc2Cl)CC1)N1CCN(c2ncc(C(F)(F)F)cc2Cl)CC1	-6	-8	-6	0	1	13
COc1cc(CNCCNC(=O)c2nonc2N)ccc1OCc1ccc(Cl)nc1	15	-8	0	-11	20*	24
CCN(CC)CC(=O)N1c2ccccc2Sc2ccccc21	-28	-12	101*	-9	1	3
CC(C)N1C(=O)C(=O)N(CC(=O)N2c3ccccc3NC(=O)CC2C)C1=O (stereo not drawn)	13	13	-12	-2	1	2
Cc1ccccc1CCN(C(=O)c1csnn1)C(C(=O)NC1CCCC1)c1ccco1 (stereo not drawn)	0	3	-7	-6	0	3
COc1cc(/C=C2/SC(=S)N(Cc3ccccc3)C2=O)ccc1OCC(=O)O	15	0	-10	1	1	18
CN1CCN(C2Cc3ccc(F)cc3Sc3cc(F)c(Cl)cc32)CC1 (stereo not drawn)	-14	6	29	-6	1	-4
O=C(COC(=O)C1COc2ccccc2O1)Nc1ccccc1OC(F)F (stereo not drawn)	4	-1	-4	-3	0	3
O=C(CN1CCN(C(c2ccccc2)c2ccccc2)CC1)N1CCN(c2ccccc2)CC1	-24	1	81*	-10	0	2
COC(=O)c1ccc(C(C(=O)NCc2ccccc2)N(Cc2cccs2)C(=O)c2cnccn2)cc1 (stereo not drawn)	-15	10	21*	3	4	6
Cc1cc(/C=C2\SC(=S)NC2=O)c(C)n1-c1ccccc1	12	6	-21	1	2	-24
Cc1cc(C)nc(SCC(=O)N(C)CC(=O)Nc2c(Cl)cccc2Cl)n1	7	-12	-2	-1	2	13
Cc1sc2ncnc(NCC(c3ccco3)N(C)C)c2c1C (stereo not drawn)	-18	14	38*	-4	0	-7
CC(C)[C@@H](C(=O)NCC1CCC(C(=O)O)CC1)n1nnc2ccccc2c1=O (stereo partly drawn)	2	-1	-1	-3	0	0
Cc1ccccc1NC(=O)CCNS(=O)(=O)c1cccc2nsnc12	10	-14	-14	-2	1	17
CCC(C)N1CCCC1C(=O)Nc1c(C)cc(C)cc1C (stereo not drawn)	-6	25*	17	-5	-1	-10

High-throughput results as filed in PubChem.
